Source: PubChem BioAssay (NCATS)
Values joined by “and” are separate entries in the source; they are usually repeats but may differ in a detail not shown here. Equal values may be shown once. Results filed as inconclusive are left out. The source holds several records for some structures; these can differ, active in one and inactive in another. Active and inactive are the calls of the source. Calls follow the shape of the dose curve; as a rule, active = well fitted inhibition curve with a large enough effect; inconclusive = small, poorly fitted or top-dose-only effect; inactive = flat fitted curve, though single readings scatter.

How the values were obtained:
CRL-7250 = normal cell line; experiment: Cytotoxic Profiling of Annotated Libraries Using Quantitative High-Throughput Screening (AID 1296008); details: Five cell lines viability, CellTiter-Glo ATP luminescence, 48-72 h; max response: stronger effect = lower value; as to max response: % is scaled to controls: 0 for no effect and ±100 for the full control effect
Summary of the method: (§1)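 Cells exposed to compounds for 48 or 72 hr at 37 degrees Celsius. Viability read as ATP-coupled luminescence with CellTiter-Glo after 10 min at room temperature.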

HEK293 = experiment: as above; details: Five cell lines viability, CellTiter-Glo ATP luminescence, 48-72 h; max response: stronger effect = lower value
Summary of the method: as §1

PC15 = experiment: qHTS profiling for inhibitors of Plasmodium falciparum proliferation (AID 504749); details: P. falciparum in erythrocytes, SYBR Green DNA, 72 h; series mostly up to 28.7 µM
Summary of the method: (§2)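 SYBR Green fluorescence (ex 485 nm, em 535 nm) reports parasite DNA after 72 h compound exposure of infected red cells at 0.3% parasitemia, 2.5% hematocrit; signal normalized to 0.29 uM artemisinin and vehicle wells.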

PC26 = experiment: as above; details: P. falciparum in erythrocytes, SYBR Green DNA, 72 h; series mostly up to 28.7 µM
Summary of the method: as §2

PC49 = experiment: as above; details: P. falciparum in erythrocytes, SYBR Green DNA, 72 h; series mostly up to 28.7 µM
Summary of the method: as §2

SC27B = experiment: as above; details: P. falciparum in erythrocytes, SYBR Green DNA, 72 h; series mostly up to 28.7 µM
Summary of the method: as §2

TAB109 = experiment: as above; details: P. falciparum in erythrocytes, SYBR Green DNA, 72 h; series mostly up to 28.7 µM
Summary of the method: as §2

TAB113 = experiment: as above; details: P. falciparum in erythrocytes, SYBR Green DNA, 72 h; series mostly up to 28.7 µM
Summary of the method: as §2

W2 = experiment: as above; details: P. falciparum in erythrocytes, SYBR Green DNA, 72 h; series mostly up to 28.7 µM
Summary of the method: as §2

TAB165 = experiment: as above; details: P. falciparum in erythrocytes, SYBR Green DNA, 72 h; series mostly up to 28.7 µM
Summary of the method: as §2
Also: nearly all actives have a fitted effect of over 60% in size.
Potency is read from the fitted curve at half-maximal effect.

c1ccc([C@H]2CN3CCSC3=N2)cc1
inactive: max response (CRL-7250) -3.88% and 4.82% | max response (HEK293) -11.1% | outcome (HEK293)

CC1(C)SCCN(S(=O)(=O)c2ccc(OCC#CCO)cc2)[C@@H]1C(=O)NO
inactive: max response (CRL-7250) -4.21% | max response (HEK293) -25.6%

NS(=O)(=O)c1cc2c(cc1Cl)NC=NS2(=O)=O
inactive: Potency (PC15) | Potency (PC26) | Potency (PC49) | Potency (SC27B) | Potency (TAB109) | Potency (TAB113) | Potency (W2) | max response (CRL-7250) -0.778% and -4.67% | max response (HEK293) -4.01% and 0.386%

NCCc1ccc(O)c(O)c1
inactive: Potency (PC15) | Potency (PC26) | Potency (PC49) | Potency (SC27B) | Potency (TAB109) | Potency (TAB113) | Potency (TAB165) | max response (CRL-7250) 1.67% and -14% | max response (HEK293) -42.9%

CC(C=CC1=C(C)CCCC1(C)C)=CC=CC(C)=CC(=O)O
inactive: max response (CRL-7250) -11.2% | max response (HEK293) 1.74% | outcome (HEK293)

CCOc1cc(C=C2C(=O)N(c3ccccc3)N=C2C)cc(Cl)c1OCC(=O)OC
inactive: max response (CRL-7250) 3.6% | max response (HEK293) 0.832%

CCCc1nc2c(C)cc(-c3nc4ccccc4n3C)cc2n1Cc1ccc(-c2ccccc2C(=O)O)cc1
active: Potency (PC15) 2.51 µM | Potency (PC49) 2.51 µM | Potency (SC27B) 1.58 µM | Potency (TAB113) 2.24 µM | Potency (TAB165) 1.58 µM | Potency (W2) 1.9 µM
inactive: max response (CRL-7250) -5.08% and 4.25% | outcome (HEK293)

CCc1ccc(CCOc2ccc(CC3SC(=O)NC3=O)cc2)nc1 (stereo unspecified)
inactive: Potency (PC15) | Potency (PC26) | Potency (PC49) | Potency (SC27B) | Potency (TAB109) | Potency (TAB113) | Potency (TAB165) | Potency (W2) | max response (CRL-7250) -4.18% and 2.83% | max response (HEK293) -6.03% | outcome (HEK293)

Cn1cnc([N+](=O)[O-])c1Sc1ncnc2nc[nH]c12
inactive: Potency (PC49) | Potency (SC27B) | Potency (TAB109) | Potency (TAB113)
active: Potency (TAB165) 11.2 µM | Potency (CRL-7250) 3.4 µM and 10.6 µM | Potency (HEK293) 10.5 µM

Cc1c(C)c2c(c(C)c1O)CCC(C)(COc1ccc(CC3SC(=O)NC3=O)cc1)O2 (stereo unspecified)
active: Potency (SC27B) 10 µM | Potency (TAB113) 11.2 µM | Potency (W2) 6.75 µM
inactive: Potency (PC15) | Potency (PC49) | Potency (TAB109) | outcome (CRL-7250) | max response (HEK293) -17% | outcome (HEK293)

COc1ccc(CCN2CCN(CCCc3ccccc3)CC2)cc1OC
inactive: outcome (CRL-7250) | max response (HEK293) -22.2%
active: Potency (HEK293) 6.51 µM

Nc1ccc(S(=O)(=O)Nc2ccnn2-c2ccccc2)cc1
inactive: Potency (PC15) | Potency (PC26) | Potency (PC49) | Potency (SC27B) | Potency (TAB109) | Potency (TAB113) | Potency (TAB165) | Potency (W2) | outcome (CRL-7250) | max response (HEK293) -2.4% and -5.26%

C1COC(NC(C2CC2)C2CC2)=N1
inactive: Potency (PC15) | Potency (PC49) | Potency (SC27B) | Potency (TAB113) | Potency (W2) | max response (CRL-7250) 1.84% and -1.88% | max response (HEK293) 3.3% and -8.9%

NC(=O)c1cnccn1
inactive: Potency (PC15) | Potency (PC26) | Potency (PC49) | Potency (SC27B) | Potency (TAB109) | Potency (TAB113) | Potency (TAB165) | Potency (W2) | max response (CRL-7250) 3.02% and 1.22% | max response (HEK293) -0.963% | outcome (HEK293)

CS(=O)(=O)c1cccc(CNc2nc(Nc3ccc4c(c3)CCC(=O)N4)ncc2C(F)(F)F)c1
active: Potency (HEK293) 18.4 µM

CNC(=O)c1ccc(N2C(=S)N(c3ccc(C#N)c(C(F)(F)F)c3)C(=O)C2(C)C)cc1F
inactive: max response (HEK293) -4.81%

O=C(Nc1cccnc1)N1CCC(Cc2cccc(Oc3ccc(C(F)(F)F)cn3)c2)CC1
active: Potency (HEK293) 10.5 µM and 8.2 µM

O=C1CCc2cc(OCCCCc3nnnn3C3CCCCC3)ccc2N1
inactive: Potency (TAB109) | Potency (W2) | max response (CRL-7250) -14.2% and -108% | max response (HEK293) -7.13%

Cn1cnc2c(F)c(Nc3ccc(Br)cc3Cl)c(C(=O)NOCCO)cc21
active: Potency (HEK293) 1.32 µM
inactive: max response (HEK293) -14.9%

Cc1cc(-c2ccc(CC(=O)Nc3ccc(-c4cccnc4)cc3)cc2)ccn1
active: Potency (HEK293) 9.35 µM

COc1ccc2nc(S(=O)Cc3ncc(C)c(OC)c3C)[nH]c2c1 (stereo unspecified)
inactive: Potency (PC15) | Potency (PC49) | Potency (SC27B) | Potency (TAB109) | Potency (TAB113)

CCc1cncnc1N1CCN(Cc2nc3ccc(C(F)(F)F)cc3[nH]2)CC1
active: Potency (HEK293) 14.8 µM and 13 µM

CC1(C)CNc2cc(NC(=O)c3cccnc3NCc3ccncc3)ccc21
active: Potency (HEK293) 5.8 µM
inactive: max response (HEK293) -29.2%

CCCS(=O)(=O)Nc1ccc(F)c(C(=O)c2c[nH]c3ncc(-c4ccc(Cl)cc4)cc23)c1F
inactive: max response (HEK293) -5.51%

C#Cc1cccc(Nc2ncnc3cc(OCCOC)c(OCCOC)cc23)c1
inactive: Potency (PC49)
active: Potency (W2) 4.26 µM | Potency (CRL-7250) 18.7 µM and 8.41 µM | Potency (HEK293) 16.6 µM

Clc1ccc(Nc2nnc(Cc3ccncc3)c3ccccc23)cc1
inactive: Potency (PC15) | Potency (PC26) | Potency (PC49) | Potency (SC27B) | Potency (TAB109) | Potency (TAB113) | max response (CRL-7250) 1.53% and -11.9% and 0.195%
active: Potency (TAB165) 12.6 µM

Nc1nc2ccc(OC(F)(F)F)cc2s1
inactive: Potency (PC15) | Potency (PC26) | Potency (PC49) | Potency (TAB109) | Potency (TAB113) | Potency (TAB165) | Potency (W2) | outcome (CRL-7250)

CN1CCN(CCCN2c3ccccc3Sc3ccc(C(F)(F)F)cc32)CC1
inactive: Potency (TAB113) | outcome (HEK293)
active: Potency (PC15) 10 µM | Potency (PC26) 13.5 µM | Potency (TAB109) 11.2 µM | Potency (W2) 4.78 µM | Potency (HEK293) 23.7 µM

Cc1cccc(-c2[nH]c(C(C)(C)C)nc2-c2ccc3nccnc3c2)n1
active: Potency (HEK293) 3.72 µM

CC(C)C[C@H](NC(=O)[C@@H](O)[C@H](N)Cc1ccccc1)C(=O)O
active: Potency (PC26) 9.53 µM | Potency (SC27B) 7.94 µM | Potency (TAB109) 6.31 µM | Potency (TAB113) 7.08 µM | Potency (TAB165) 5.01 µM | Potency (W2) 1.69 µM

Oc1ccc(C2CNCCc3c2cc(O)c(O)c3Cl)cc1 (stereo unspecified)
inactive: Potency (PC15) | Potency (PC26) | Potency (PC49) | Potency (SC27B) | Potency (TAB109) | Potency (TAB113) | Potency (TAB165)

Cc1oncc1C(=O)Nc1ccc(C(F)(F)F)cc1
inactive: Potency (PC15) | Potency (PC26) | Potency (PC49) | Potency (SC27B) | Potency (TAB109) | Potency (TAB113) | Potency (TAB165)
active: Potency (W2) 3.22 µM

N[C@@H]1CONC1=O
inactive: Potency (PC15) | Potency (PC26) | Potency (PC49) | Potency (SC27B) | Potency (TAB113) | Potency (TAB165) | Potency (W2)

NC[C@H](O)c1ccc(O)c(O)c1
inactive: Potency (PC15) | Potency (PC26) | Potency (PC49) | Potency (SC27B) | Potency (TAB109) | Potency (TAB113) | Potency (TAB165) | Potency (W2)

Cc1ccccc1C(OCCN(C)C)c1ccccc1 (stereo unspecified)
active: Potency (TAB165) 7.94 µM | Potency (W2) 4.26 µM
inactive: Potency (PC49) | outcome (CRL-7250)
